According to the supplement of paper PMC10849652:
Of roughly 7,900 targets only a part is listed; those with a hit were picked by preference. About 0.6% of all pairs of compound and target were hits.

Columns and labels:
Assay in all cases: log2 fold change, soluble protein after heating vs DMSO (PISA); higher = thermal stabilisation; K562 cells, 10 uM, 30 min; active = over 0.2 and 3.5 SD of the protein, either way, in both replicates (recomputed)
[1] = compound: CC[C@@H]1C(=O)N(C)c2cnc(Nc3ccc(C(=O)NC4CCN(C)CC4)cc3OC)nc2N1C1CCCC1
Outline: (§1)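 Values are thermal stability changes relative to control samples and are taken from duplicates. They are stated as log2 fold changes. Before quantification by TMTpro 16plex LC-MS/MS with equalised channel sums, K562 cells at 2×10^6 cells/mL were treated with 10 μM compound for 30 min, heated in aliquots for 3 min across 48°C-58°C, pooled, extracted in PBS with 0.5% NP-40 at 4°C, and centrifuged at 21,000xg for 90 min to give the soluble supernatant.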

[2] = compound: CC[C@@H]1C(=O)N(C)c2cnc(Nc3ccc(C(=O)N[C@H]4CC[C@H](N5CCN(CC6CC6)CC5)CC4)cc3OC)nc2N1C(C)C [volasertib]
Outline: as §1

[3] = compound: CC[C@H](C)N1C=C(C2=C(C=C(C=C21)C3=CN=C(C=C3)N4CCNCC4)C(=O)NCC5=C(C=C(NC5=O)C)C)C
Outline: as §1

[4] = compound: CC[C@H](C)[C@@H](C(=O)N[C@@H]([C@@H](C)O)C(=O)N[C@@H](CC(C)C)C(=O)[C@]1(CO1)C)NC(=O)[C@H]([C@@H](C)CC)N(C)C(=O)C [epoxomicin]
Outline: as §1

[5] = compound: CCn1c(C(=O)N(C2CC2)C2CC2)cc2c3c(ncn3C)c(Nc3cc(C)n(C)n3)nc21
Outline: as §1

[6] = compound: CCn1cc(-c2ccnc3[nH]c(-c4cccc(CN(C)C)c4)cc23)c(-c2ccc(NC(=O)N(C)C)cc2)n1
Outline: as §1

[7] = compound: CN(C)CC(=O)Nc1ccc2[nH]c(=O)c3ccccc3c2c1
Outline: as §1

[8] = compound: CN(CCOC1=CC=C(C=C1)C[C@H]2C(=O)NC(=O)S2)C3=CC=CC=N3 (racemic) [rosiglitazone]
Outline: as §1

[9] = compound: CN1C2=C(C3=C1C(=O)N(N=C3)CC4=CC(=CC=C4)N)SC(=C2)S(=O)C
Outline: as §1

[10] = compound: CN1CCC(CNc2ccc3ncc(-c4cccc(OC(F)(F)F)c4)n3n2)CC1
Outline: as §1

[11] = compound: CN1CCN(CCOc2cc(OC3CCOCC3)c3c(Nc4c(Cl)ccc5c4OCO5)ncnc3c2)CC1 [saracatinib]
Outline: as §1

[12] = compound: CN1CCN(c2nc(C3=C(c4c[nH]c5ccccc45)C(=O)NC3=O)c3ccccc3n2)CC1 [sotrastaurin]
Outline: as §1

[13] = compound: CN1CC[C@H](c2c(O)cc(O)c3c(=O)cc(-c4ccccc4Cl)oc23)[C@H](O)C1 [alvocidib]
Outline: as §1

[14] = compound: CN1CCc2c(c3ccccc3n2Cc2ccc(C(=O)NO)cc2)C1 [Tubastatin A]
Outline: as §1

[15] = compound: CNC(=O)C1=CC=CC=C1NC2=NC(=NC=C2Cl)NC3=C(C=C(C=C3)N4CCOCC4)OC
Outline: as §1

[16] = compound: CNC(=O)c1ccc(Nc2ncc(C(F)(F)F)c(NCc3nccnc3N(C)S(C)(=O)=O)n2)cc1 [defactinib]
Outline: as §1

[17] = compound: CNCc1ccc(-c2[nH]c3cc(F)cc4c3c2CCNC4=O)cc1 [rucaparib]
Outline: as §1

[18] = compound: CNc1nc(-c2ccc3c(N)n[nH]c3c2)cc(N2C[C@@H](C(=O)NC3CCCCC3)CC[C@H]2C)n1
Outline: as §1

[19] = compound: COC(=O)N[C@@H](C)CNc1nccc(-c2cn(C(C)C)nc2-c2cc(Cl)cc(NS(C)(=O)=O)c2F)n1 [encorafenib]
Outline: as §1

[20] = compound: COC(=O)[C@H](CCSC)NC(=O)C1=C(C=C(C=C1)NC[C@H](CS)N)C2=CC=CC=C2
Outline: as §1

Measured: log2 fold change

PIP4P1 isoform 2 (UniProt Q86T03)
Chain of UniProt Q86T03 (Q86T03 whole entry, looked up): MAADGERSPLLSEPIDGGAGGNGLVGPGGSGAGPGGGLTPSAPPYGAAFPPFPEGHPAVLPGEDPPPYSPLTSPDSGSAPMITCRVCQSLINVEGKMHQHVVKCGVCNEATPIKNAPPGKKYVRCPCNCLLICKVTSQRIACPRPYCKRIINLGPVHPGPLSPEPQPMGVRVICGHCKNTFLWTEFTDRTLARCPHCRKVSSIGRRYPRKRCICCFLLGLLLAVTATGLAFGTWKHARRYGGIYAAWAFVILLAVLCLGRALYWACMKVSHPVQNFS
inactive: [1] -0.058 | [2] 0.112 | [3] -0.003 | [4] 0.008 | [5] 0.009 | [6] -0.074 | [7] -0.012 | [8] -0.016 | [9] 0.076 | [10] -0.262 | [11] 0.014 | [12] -0.108 | [13] 0.066 | [14] -0.005 | [15] 0 | [16] 0.039 | [17] -0.026 | [18] -0.059 | [19] -0.027 | [20] 0.015

PYGB (UniProt P11216)
active: [2] -0.572 | [15] -0.391
inactive: [1] -0.199 | [3] 0.036 | [4] -0.045 | [5] -0.203 | [6] 0.023 | [7] 0.012 | [8] -0.004 | [9] 0.021 | [10] -0.071 | [11] 0.012 | [12] -0.142 | [13] 0.153 | [14] -0.003 | [16] -0.091 | [17] -0.004 | [18] -0.042 | [19] 0.024 | [20] -0.009

PPIL1 (UniProt Q9Y3C6)
Chain of UniProt Q9Y3C6 (Q9Y3C6 whole entry, looked up): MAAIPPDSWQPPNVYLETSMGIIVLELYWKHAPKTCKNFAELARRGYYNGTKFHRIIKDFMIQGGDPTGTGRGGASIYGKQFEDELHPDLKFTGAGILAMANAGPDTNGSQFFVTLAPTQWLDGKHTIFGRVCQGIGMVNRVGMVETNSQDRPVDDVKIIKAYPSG
inactive: [1] 0.014 | [2] -0.051 | [3] 0.01 | [4] -0.024 | [5] -0.042 | [6] 0.02 | [7] -0.014 | [8] 0.035 | [9] 0.049 | [10] 0.018 | [11] -0.007 | [12] -0.088 | [13] 0.096 | [14] -0.016 | [15] 0.042 | [16] 0.09 | [17] 0.056 | [18] -0.062 | [19] 0.052 | [20] -0.042

PPT2 isoform 3 (UniProt Q9UMR5)
Chain of UniProt Q9UMR5 (Q9UMR5 whole entry, looked up): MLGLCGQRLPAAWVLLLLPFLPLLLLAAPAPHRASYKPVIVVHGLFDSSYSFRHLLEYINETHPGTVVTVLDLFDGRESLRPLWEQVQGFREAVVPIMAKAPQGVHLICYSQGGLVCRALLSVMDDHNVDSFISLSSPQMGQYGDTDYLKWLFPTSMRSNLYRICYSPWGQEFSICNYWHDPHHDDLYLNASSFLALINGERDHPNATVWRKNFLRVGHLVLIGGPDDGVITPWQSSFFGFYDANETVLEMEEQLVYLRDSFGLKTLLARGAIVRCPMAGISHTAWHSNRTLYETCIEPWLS
active: [1] -0.57 | [2] -0.87 | [10] -0.682
inactive: [3] -0.006 | [4] -0.021 | [5] 0.005 | [6] 0.206 | [7] -0.068 | [8] 0.048 | [9] -0.051 | [11] 0.042 | [12] 0.022 | [13] -0.04 | [14] 0.018 | [15] 0 | [16] -0.023 | [17] 0.025 | [18] 0.038 | [19] -0.003 | [20] 0.029

POLR1A (UniProt O95602)
Chain of UniProt O95602 (O95602 whole entry, looked up): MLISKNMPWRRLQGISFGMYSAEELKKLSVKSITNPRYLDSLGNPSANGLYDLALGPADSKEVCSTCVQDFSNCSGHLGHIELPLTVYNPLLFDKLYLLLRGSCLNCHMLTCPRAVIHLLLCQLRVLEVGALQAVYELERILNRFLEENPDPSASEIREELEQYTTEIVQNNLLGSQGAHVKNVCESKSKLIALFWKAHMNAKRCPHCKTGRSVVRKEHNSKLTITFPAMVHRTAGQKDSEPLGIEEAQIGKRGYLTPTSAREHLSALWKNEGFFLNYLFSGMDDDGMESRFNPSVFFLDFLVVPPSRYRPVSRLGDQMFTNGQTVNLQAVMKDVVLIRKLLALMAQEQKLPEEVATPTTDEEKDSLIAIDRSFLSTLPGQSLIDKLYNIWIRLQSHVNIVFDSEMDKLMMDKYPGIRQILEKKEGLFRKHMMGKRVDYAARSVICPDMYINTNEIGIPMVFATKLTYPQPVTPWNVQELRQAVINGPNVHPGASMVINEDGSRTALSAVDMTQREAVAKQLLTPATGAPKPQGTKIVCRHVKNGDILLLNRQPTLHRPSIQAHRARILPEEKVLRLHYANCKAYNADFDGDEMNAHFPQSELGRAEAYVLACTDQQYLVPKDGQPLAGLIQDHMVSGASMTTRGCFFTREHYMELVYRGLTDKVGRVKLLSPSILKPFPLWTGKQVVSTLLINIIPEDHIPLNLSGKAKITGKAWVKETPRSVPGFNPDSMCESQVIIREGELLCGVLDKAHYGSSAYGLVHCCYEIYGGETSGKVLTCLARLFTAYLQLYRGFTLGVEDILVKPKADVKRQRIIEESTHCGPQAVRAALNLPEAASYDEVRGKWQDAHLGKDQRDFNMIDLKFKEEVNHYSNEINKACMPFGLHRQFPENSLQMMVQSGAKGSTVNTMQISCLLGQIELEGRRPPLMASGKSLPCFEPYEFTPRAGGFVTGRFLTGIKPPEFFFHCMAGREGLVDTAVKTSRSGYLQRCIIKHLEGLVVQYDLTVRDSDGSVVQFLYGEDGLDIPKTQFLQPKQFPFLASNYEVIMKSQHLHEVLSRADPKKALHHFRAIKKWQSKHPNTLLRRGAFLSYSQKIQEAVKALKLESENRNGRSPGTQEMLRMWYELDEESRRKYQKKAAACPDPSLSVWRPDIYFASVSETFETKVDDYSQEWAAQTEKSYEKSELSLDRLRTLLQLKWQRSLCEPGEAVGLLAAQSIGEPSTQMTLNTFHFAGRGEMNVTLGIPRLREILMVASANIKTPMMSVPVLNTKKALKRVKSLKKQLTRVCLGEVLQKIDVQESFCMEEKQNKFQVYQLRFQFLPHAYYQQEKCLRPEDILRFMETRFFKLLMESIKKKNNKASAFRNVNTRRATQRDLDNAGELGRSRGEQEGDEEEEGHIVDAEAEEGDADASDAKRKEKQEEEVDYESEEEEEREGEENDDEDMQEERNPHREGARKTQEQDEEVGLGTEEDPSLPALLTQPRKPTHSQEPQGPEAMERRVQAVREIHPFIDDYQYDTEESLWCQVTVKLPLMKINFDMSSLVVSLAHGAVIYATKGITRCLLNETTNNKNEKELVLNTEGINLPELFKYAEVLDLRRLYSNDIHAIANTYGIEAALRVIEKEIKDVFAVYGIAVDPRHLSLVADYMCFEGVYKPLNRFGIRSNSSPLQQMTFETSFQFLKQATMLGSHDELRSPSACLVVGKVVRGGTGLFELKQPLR
inactive: [1] 0.059 | [2] 0.071 | [3] -0.26 | [4] -0.037 | [5] 0.063 | [6] -0.066 | [7] -0.086 | [8] 0.015 | [9] 0.056 | [10] 0.054 | [11] -0.027 | [12] -0.151 | [13] -0.06 | [14] 0.148 | [15] -0.138 | [16] -0.011 | [17] 0.064 | [18] -0.089 | [19] -0.015 | [20] 0.115

PIGG (UniProt Q5H8A4)
Chain of UniProt Q5H8A4 (Q5H8A4 whole entry, looked up): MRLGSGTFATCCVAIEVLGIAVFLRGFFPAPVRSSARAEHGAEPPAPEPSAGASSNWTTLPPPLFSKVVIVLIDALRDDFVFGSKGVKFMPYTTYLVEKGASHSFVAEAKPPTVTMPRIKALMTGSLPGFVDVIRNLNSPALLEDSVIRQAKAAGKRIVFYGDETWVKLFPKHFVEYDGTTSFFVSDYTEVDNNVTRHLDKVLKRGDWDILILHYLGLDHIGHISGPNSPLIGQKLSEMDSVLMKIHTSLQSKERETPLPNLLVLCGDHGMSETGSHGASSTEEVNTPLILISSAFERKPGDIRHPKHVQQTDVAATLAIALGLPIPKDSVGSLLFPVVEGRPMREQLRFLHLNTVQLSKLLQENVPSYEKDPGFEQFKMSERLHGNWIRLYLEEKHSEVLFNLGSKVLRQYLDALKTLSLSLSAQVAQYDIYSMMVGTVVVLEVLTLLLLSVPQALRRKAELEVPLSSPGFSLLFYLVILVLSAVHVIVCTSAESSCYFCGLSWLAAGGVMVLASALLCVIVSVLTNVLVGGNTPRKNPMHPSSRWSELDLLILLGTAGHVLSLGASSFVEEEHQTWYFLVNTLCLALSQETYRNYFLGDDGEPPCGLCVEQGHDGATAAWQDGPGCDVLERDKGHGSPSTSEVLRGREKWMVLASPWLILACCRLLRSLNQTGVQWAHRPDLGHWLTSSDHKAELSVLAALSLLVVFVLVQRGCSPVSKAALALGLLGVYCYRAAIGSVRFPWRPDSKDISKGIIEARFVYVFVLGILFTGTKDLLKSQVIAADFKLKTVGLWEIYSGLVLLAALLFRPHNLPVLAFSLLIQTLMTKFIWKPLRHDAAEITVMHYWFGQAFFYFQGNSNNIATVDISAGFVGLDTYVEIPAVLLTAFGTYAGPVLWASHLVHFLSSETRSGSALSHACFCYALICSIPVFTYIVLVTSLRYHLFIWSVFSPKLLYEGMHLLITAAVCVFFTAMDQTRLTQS
inactive: [1] -0.062 | [2] 0.022 | [3] 0.037 | [4] -0.017 | [5] -0.049 | [6] -0.022 | [7] 0.009 | [8] 0.015 | [9] -0.04 | [10] 0.093 | [11] -0.02 | [12] -0.015 | [13] -0.011 | [14] -0.037 | [15] 0.013 | [16] 0.175 | [17] -0.013 | [19] 0.07 | [20] -0.057
active: [18] 0.27

PRPF40A (UniProt O75400)
Chain of UniProt O75400 (O75400 whole entry, looked up): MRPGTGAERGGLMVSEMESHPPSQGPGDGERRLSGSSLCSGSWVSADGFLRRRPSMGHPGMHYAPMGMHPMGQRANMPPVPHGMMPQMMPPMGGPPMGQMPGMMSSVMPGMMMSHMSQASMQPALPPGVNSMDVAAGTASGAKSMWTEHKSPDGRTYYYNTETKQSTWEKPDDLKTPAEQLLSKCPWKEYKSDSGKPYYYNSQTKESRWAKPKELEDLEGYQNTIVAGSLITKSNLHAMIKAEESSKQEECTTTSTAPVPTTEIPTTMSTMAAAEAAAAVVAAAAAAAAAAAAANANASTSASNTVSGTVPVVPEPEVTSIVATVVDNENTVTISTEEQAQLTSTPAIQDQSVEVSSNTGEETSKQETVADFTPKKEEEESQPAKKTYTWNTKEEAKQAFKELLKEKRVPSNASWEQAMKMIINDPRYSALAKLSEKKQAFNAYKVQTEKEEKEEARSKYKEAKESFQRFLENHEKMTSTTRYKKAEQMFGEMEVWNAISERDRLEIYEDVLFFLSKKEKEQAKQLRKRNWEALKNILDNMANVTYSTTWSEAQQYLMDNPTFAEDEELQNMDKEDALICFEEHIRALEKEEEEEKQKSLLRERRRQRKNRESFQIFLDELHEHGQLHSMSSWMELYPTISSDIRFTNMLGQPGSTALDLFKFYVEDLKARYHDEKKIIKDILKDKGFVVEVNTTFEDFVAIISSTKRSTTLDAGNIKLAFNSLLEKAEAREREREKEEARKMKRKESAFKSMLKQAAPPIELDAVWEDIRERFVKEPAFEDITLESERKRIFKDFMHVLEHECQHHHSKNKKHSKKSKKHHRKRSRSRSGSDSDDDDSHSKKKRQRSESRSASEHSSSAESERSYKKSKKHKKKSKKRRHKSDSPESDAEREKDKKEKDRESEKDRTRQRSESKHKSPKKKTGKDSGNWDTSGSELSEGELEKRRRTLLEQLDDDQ
inactive: [1] -0.036 | [2] -0.216 | [3] 0.089 | [4] 0.022 | [5] -0.096 | [6] 0.065 | [7] 0.036 | [8] 0.041 | [9] 0.074 | [10] -0.04 | [11] -0.026 | [12] -0.099 | [13] -0.171 | [14] 0.103 | [15] -0.197 | [16] -0.219 | [17] 0.029 | [18] -0.03 | [19] 0.026 | [20] -0.024
